INS-1E GSIS act: primary screen for activators of insulin secretion dependent on glucose, INS-1E cells, GLuc reporter luminescence. INS-1E GLuc reporter insulin secretion, 2-3 h. activation, % at 16.6 µM. 370,000 compounds, 0.61% hits. AID 743287;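 active means lowest replicate activation of at least 40%, so every replicate reaches that level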
EWS-Fli block: blocks EWS/Fli oncoprotein-driven transcription. A673 NR0B1-luciferase reporter, viability-normalised. inhibition, % at 12.6 µM. 350,000 compounds, 0.67% hits. AID 651661;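 active means mean inhibition of at least 50% after viability correction, with every replicate also passing that limit; inconclusive means mean reaches 50% but only one of two replicates passes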;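 further: firefly luciferase signal divided by Alamar Blue viability fluorescence both relative to DMSO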
PGC1a acetyl inh: lowers PGC1a acetylation signal in U2OS cells; AlphaScreen anti-acetyl-lysine; with virally co-expressed GCN5 acetyltransferase; 350,000 compounds, 0.17% hits; inhibition, % at 15.6 µM;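 active means every replicate shows inhibition of at least 40%; inconclusive means mean inhibition at least 40% but some replicate below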
Env fusion inh: HIV envelope-mediated fusion inhibition | AID 651610 | inhibition, % at 12.3 µM | 360,000 compounds, 1.1% hits | HeLa-JRFL Env/CEM21 cell fusion, luciferase;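 active means mean replicate inhibition score of at least 50 and every replicate individually at or above 50; inconclusive means only one of the two criteria met; inactive means mean below 50 and not all replicates reaching 50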
F508del corr: correctors of CFTR F508del function in bronchial epithelial cells. CFBE cells, YFP halide quenching; stimulated with forskolin plus potentiator P3; % fluorescence drop versus neutral controls. activity (quench increase), % at 7.58 µM. 350,000 compounds, 0.36% hits. AID 720511;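 active means mean added fluorescence quench of at least 8% versus neutral control, with both replicates also reaching 8%; inconclusive means only one of the mean or replicate conditions met; inactive means mean below 8% and not both replicates reaching 8%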;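 further: cells transiently co-express mutant CFTR-F508del with the halide-sensitive YFP; corrector assay measuring rescue of mutant channel to the surface after 24 h compound exposure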
PAX8 inh HTS: inhibitors of PAX8 transcriptional activity in RMG-I cells | RMG-I TPO-luciferase reporter, SteadyGlo, 24 h | inhibition, % at 12.6 µM | 360,000 compounds, 1.2% hits;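 active means mean replicate inhibition at least 60% with every replicate also reaching 60%; inconclusive means only one of the two criteria is met; inactive means mean below 60% and not all replicates reaching 60%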;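 further: luciferase light reporting Pax8 driven TPO promoter activity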
Hits are given with their value; i = inactive; ? = inconclusive; nt = no result shown; [ ] = dose if it differs, or a comment. Rows were chosen to be rich in hits. Some 2.7% of all compounds tested hit in one or more screens of this group.

SMILES	INS-1E GSIS act	EWS-Fli block	PGC1a acetyl inh	Env fusion inh	F508del corr	PAX8 inh HTS
Cc1cc(Cl)n2c(nc3cc(F)c(F)cc32)c1C#N	i	58	i	i	i	74
C[C@@H]1CCCCO[C@H](CN(C)Cc2ccc(Cl)c(Cl)c2)[C@@H](C)CN([C@H](C)CO)C(=O)c2cc(NC(=O)Nc3ccccc3)ccc2O1	i	i	i	i	i	i
O=C(NCC(c1ccco1)N1CCc2ccccc21)C(=O)Nc1ccccc1F (stereo unspecified)	i	i	nt	i	i	i
CCCCN1C=CC(=C2C(=O)c3ccccc3C2=O)C=C1	i	79.9	i	84.0	i	82.1
CCOC(=O)c1sc(NC(=S)NC(=O)c2ccc(OC)cc2)nc1C	i	i	i	i	i	i
Cc1nnn(-c2nonc2N)c1C(=O)N/N=C/c1cccc2ccccc12	86	nt	nt	i	nt	i
O=C(C[C@@H]1C=C[C@@H](NC(=O)Nc2ccccc2F)[C@H](CO)O1)NCc1ccc(F)cc1	i	i	i	i	i	i
CC(=O)Nc1ccc(-c2ccnc3c2CC(C)(C(=O)Nc2cccc(C(F)(F)F)c2)O3)cc1 (stereo unspecified)	i	i	nt	i	i	i
CCN(CC)Cc1c(O)ccc2c1O/C(=C\C=C\c1ccccc1)C2=O	i	77	i	i	i	i
CC[C@@]12C(=O)N(c3cccc(Br)c3)C(=O)N1[C@H](c1ccc(Cl)cc1)[C@@H]1C(=O)N(C3CCCCC3)C(=O)[C@@H]12	i	i	nt	94	i	i
C=CC(=O)N1C/C(=C/c2ccc(Cl)cc2)C(=O)/C(=C\c2ccc(Cl)cc2)C1	nt	77	nt	102	i	110
C[C@@H]1CN([C@H](C)CO)C(=O)c2cc(-c3ccc(F)cc3)cnc2O[C@H]1CN(C)Cc1ccc(F)cc1	i	i	i	i	i	nt
C=CCNc1nc2c(c(=O)n(C)c(=O)n2C)n1CC	i	i	i	i	i	i
Cc1ccc(C(=O)n2c(N)nc3ccccc32)cc1	i	75	i	i	i	65
Cc1onc(-c2ccc(Cl)cc2)c1-c1ccnc(SCC(=O)Nc2cc(Cl)cc(Cl)c2)n1	nt	i	nt	75	i	i
COc1ccccc1C(=O)Nc1ccc2c(c1)C(=O)N(C)[C@@H]1CC[C@@H](CC(=O)NCc3ccc(Cl)c(Cl)c3)O[C@H]1CO2	i	i	i	nt	i	93
C[C@@H]1CN([C@H](C)CO)C(=O)c2cccc(NC(=O)CCCCCC(=O)Nc3ccccc3N)c2O[C@@H]1CN(C)S(=O)(=O)c1cccs1	i	i	i	nt	i	i
CCOc1ncccc1C(=O)Nc1ccc(S(=O)(=O)Nc2nccs2)cc1	85.8	i	i	i	i	i
CC(=O)Nc1cccc(C(=O)/C=C/c2ccc(/C=C/C(=O)c3cccc(NC(C)=O)c3)cc2)c1	i	55	nt	nt	i	i
Cc1ccc(S(=O)(=O)N(C)C[C@@H]2OCCCC[C@H](C)Oc3ccc(NS(=O)(=O)c4cccs4)cc3C(=O)N([C@H](C)CO)C[C@@H]2C)cc1	i	i	i	i	i	66.8
C[C@@H]1CN([C@@H](C)CO)S(=O)(=O)c2ccc(-c3ccccc3)cc2O[C@H]1CN(C)Cc1ccccc1	i	i	i	55.2[16.7 µM]	i	nt
COC(=O)C1=C(C)N(Cc2cccc(C(F)(F)F)c2)C(=NCc2ccc(C(F)(F)F)cc2)NC1c1cccc(F)c1 (stereo unspecified)	nt	i	nt	i	i	73.8
COc1ccc(S(=O)(=O)N2C[C@H](O)COC[C@H]3O[C@H](CC(=O)N[C@@H]4CCN(Cc5ccccc5)C4)CC[C@@H]32)cc1	i	i	i	i	i	i
Cc1nc2c(-c3ccc(F)cc3)c(C)nn2c(C)c1CCC(=O)Nc1ccccc1	i	i	i	63	i	i
Cc1noc(C)c1S(=O)(=O)Nc1ccc2c(c1)C(=O)N([C@H](C)CO)C[C@H](C)[C@@H](CN(C)C(=O)Nc1ccc(F)cc1)OCCCC[C@H](C)O2	i	i	i	i	i	i
SMILES	INS-1E GSIS act	EWS-Fli block	PGC1a acetyl inh	Env fusion inh	F508del corr	PAX8 inh HTS
CCCN1[C@@H]2c3ccc(-c4ccc(F)cc4)c(=O)n3C[C@H]1[C@H](CO)[C@H]2C(=O)NCC1CC1	i	i	nt	nt	i	i
C[C@@H]1CN([C@@H](C)CO)C(=O)c2cccc(NC(=O)CCCCCC(=O)Nc3ccccc3N)c2O[C@H]1CN(C)Cc1ccc2c(c1)OCO2	i	i	i	nt	i	i
C[C@@H]1CCCCO[C@@H](CN(C)S(=O)(=O)c2ccc(Cl)cc2)[C@H](C)CN([C@H](C)CO)C(=O)c2cc(NS(=O)(=O)c3cccs3)ccc2O1	i	i	i	i	i	70.4
CCOC(=O)C1CN(S(=O)(=O)c2ccccc2)c2cc(S(=O)(=O)CC)ccc2O1 (stereo unspecified)	nt	nt	50	i	nt	i
COc1cc(Cn2c(-c3nonc3N)nc3ccccc32)ccc1C	nt	nt	nt	60	nt	i
O=C(Cc1ccccc1)N[C@@H]1C=C[C@@H](CC(=O)N2CCCCC2)O[C@@H]1CO	i	i	i	i	i	i
CN(C)C(=O)C[C@@H]1CC[C@@H](NC(=O)C2CC2)[C@@H](CO)O1	i	i	i	i	i	nt
CCC(C)N(C(=O)CSc1nncn1C)C1CCS(=O)(=O)C1 (stereo unspecified)	102	i	i	i	i	i
C[C@H]1CN([C@@H](C)CO)C(=O)c2cccc(NC(=O)C3CCCCC3)c2O[C@@H]1CN(C)S(=O)(=O)c1ccc(Cl)cc1	i	i	i	i	i	i
CC(C)C[C@@]12C(=O)N(c3cccc(Br)c3)C(=O)N1[C@H](c1ccc(Cl)cc1)[C@@H]1C(=O)N(C3CCCCC3)C(=O)[C@@H]12	i	i	nt	70	i	i
CCOc1ccc(N/C(N)=N/c2nc(CSc3nnc(C)s3)cc(=O)[nH]2)cc1	i	67	i	i	?	i
CC(C)NC(=O)N[C@@H]1CC[C@@H](CC(=O)NCc2ccc(Oc3ccccc3)cc2)O[C@H]1CO	i	i	i	i	i	i
C=C[C@@H]1c2ccccc2N(S(=O)(=O)c2ccc(C)cc2)[C@H](c2ccc(C(F)(F)F)cc2)C1(C#N)C#N	i	i	nt	56	i	i
CCOC(=O)N1CCN(c2cccc(C)c2C)CC1	i	i	nt	nt	i	70
C[C@H]1CN([C@@H](C)CO)S(=O)(=O)c2ccc(-c3ccc(F)cc3)cc2O[C@@H]1CN(C)C(=O)Nc1ccc(F)cc1	i	i	i	i	i	nt
Cc1noc(C)c1NC(=O)N(C)C[C@H]1OCCCC[C@H](C)Oc2ccc(NC(=O)NC(C)C)cc2C(=O)N([C@@H](C)CO)C[C@@H]1C	i	i	i	i	i	i
COCCNc1nc(NCCCN(C)C)c2sccc2n1	66	i	nt	i	i	i
Fc1ccc(C(c2nnnn2CCc2ccccc2)N2CCCc3ccccc32)cc1 (stereo unspecified)	nt	nt	i	90	nt	i
O=C(NC[C@@H]1CC[C@@H]2[C@@H](CN2C(=O)NC2CCCC2)O1)c1ccc2c(c1)OCO2	nt	i	nt	nt	i	nt
CO[C@@H]1CN(C)C(=O)c2ccc(NC(=O)CC(F)(F)F)cc2OC[C@H](C)N(CC2CC2)C[C@@H]1C	i	nt	nt	nt	nt	nt
CO[C@@H]1CN(C)C(=O)c2ccc(NS(C)(=O)=O)cc2OC[C@H](C)N(C(=O)NC(C)C)C[C@@H]1C	i	i	i	i	i	i

Assay outcomes (PubChem BioAssay)
